# According to PubChem BioAssay (NCI):
# Compounds without any hit were thinned out: in the full panel of roughly 83,000, 20% have a hit.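 Results are percent growth after 48 hours of single-concentration exposure. 100 means growth as in untreated cells, lower positive values show inhibition; negative values down to -100 show cell death.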 A number with no mark means an inactive call. Active and inactive are the calls of the source. The calls were made as follows: active = growth percent below 10; inactive = the rest.
# Experiments:
# Test in all cases: NCI-60 one-dose screen, 48 h (100 = growth as untreated, 0 = no growth, -100 = all killed)
# Settings in all cases: 10 µM unless noted
# NCI-H23 lung = test system: NCI-H23 lung
# NCI-H226 lung = test system: NCI-H226 lung
# NCI-H322M lung = test system: NCI-H322M lung
# HOP-62 NSCLC = test system: HOP-62 NSCLC
# NCI-H460 lung = test system: NCI-H460 lung
# HOP-92 NSCLC = test system: HOP-92 NSCLC
# NCI-H522 lung = test system: NCI-H522 lung
# A549/ATCC NSCLC = test system: A549/ATCC NSCLC
# 786-0 renal = test system: 786-0 renal
# COLO 205 colon = test system: COLO 205 colon
# DU-145 prostate = test system: DU-145 prostate
# K-562 leukemia = test system: K-562 leukemia
# MALME-3M melanoma = test system: MALME-3M melanoma
# MDA-MB-231 breast = test system: MDA-MB-231 breast
# RXF 393 renal = test system: RXF 393 renal
# SF-268 CNS = test system: SF-268 CNS
# SF-295 CNS = test system: SF-295 CNS
# SF-539 CNS = test system: SF-539 CNS
# UACC-257 melanoma = test system: UACC-257 melanoma
# M14 melanoma = test system: M14 melanoma
SMILES,growth (NCI-H23 lung),growth (NCI-H226 lung),growth (NCI-H322M lung),growth (HOP-62 NSCLC),growth (NCI-H460 lung),growth (HOP-92 NSCLC),growth (NCI-H522 lung),growth (A549/ATCC NSCLC),growth (786-0 renal),growth (COLO 205 colon),growth (DU-145 prostate),growth (K-562 leukemia),growth (MALME-3M melanoma),growth (MDA-MB-231 breast),growth (RXF 393 renal),growth (SF-268 CNS),growth (SF-295 CNS),growth (SF-539 CNS),growth (UACC-257 melanoma),growth (M14 melanoma)
COc1cc([C@@H]2c3cc4c(cc3[C@H](OC(C)=O)[C@H]3COC(=O)[C@H]23)OCO4)cc(OC)c1OC,25%,76.4%,42.7%,37.8%,9.09% (active),32.8%,-4.13% (active),19.5%,20.5%,-27.9% (active),1.84% (active),9.74% (active),68.9%,23.7%,54.9%,37%,10.6%,-11% (active),75.9%,6.87% (active)
CC(C)[C@]12O[C@H]1[C@@H]1O[C@]13[C@]1(O[C@H]1C[C@H]1c4c(C(=O)c5ccccc5)oc(OC(=O)c5ccccc5)c4CC[C@@]13C)[C@@H]2O,-14.9% (active),-12.8% (active),9.46% (active),-0.399% (active),9.07% (active),-9.38% (active),-39.6% (active),1.72% (active),1.31% (active),-57% (active),0.787% (active),-12.5% (active),-59.1% (active),34.3%,-81.1% (active),-20.7% (active),8.47% (active),-40.6% (active),-25.5% (active),-73.7% (active)
CC(=O)O[C@H]1C(=O)[C@@]2(C)[C@H]([C@H](OC(=O)c3ccccc3)[C@]3(O)C[C@H](OC(=O)[C@H](OC(=O)OCC4COC(C)(C)O4)[C@@H](NC(=O)c4ccccc4)c4ccccc4)C(C)=C1C3(C)C)[C@]1(OC(C)=O)CO[C@@H]1C[C@@H]2O (stereo not given in full),37.8%,72.8%,40.6%,48.1%,13.1%,74%,38.7%,30%,54.2%,7.19% (active),22.9%,19.8%,45%,39.9%,32.9%,61.1%,17.5%,24.9%,59.4%,-14.7% (active)
O=C(Nc1ccncc1F)c1cn(CC2CC2)c2ccccc12,101%,83.7%,109%,108%,101%,123%,92.3%,98.5%,97.6%,112%,114%,95.7%,119%,109%,103%,105%,100%,110%,108%,108%
N#CC1(c2ccccc2)CCN(Cc2ccccc2)CC1,98.9%,101%,144%,106%,104%,51.8%,92.6%,99.5%,101%,105%,107%,98.3%,138%,110%,105%,94.9%,89.9%,107%,115%,106%
CN1C(=O)C(=Cc2cn(Cc3ccccc3)c3ccccc23)C(=O)N(C)C1=O,80.4%,-71% (active),72.3%,73.6%,0.11% (active),65.1%,92.6%,81.7%,93.9%,1.43% (active),103%,51.1%,91.3%,75.5%,56.9%,95.4%,34.7%,86.2%,27.9%,92.6%
CCC(O)(CN)c1ccccc1 (stereo not given),101%,92.4%,102%,97.3%,107%,93.1%,79.2%,86.6%,97.8%,102%,107%,107%,101%,101%,110%,100%,92.6%,99%,91.9%,95%
CC(=O)[O][Hg][O]C(C)=O,98.4%,118%,89.6%,100%,101%,142%,-73.9% (active),103%,103%,88.5%,94.8%,29.7%,54.3%,110%,98.2%,96.6%,90.3%,108%,90.8%,88.3%
